From PubChem BioAssay
Values joined by “and” are separate entries in the source; they are usually repeats but may differ in a detail not shown here. Equal values may be shown once. Inconclusive results are not listed. Active and inactive are the calls of the source. Unless noted, cut-off not given; nearly all actives show AC50 up to about 26 µM.

Assays:
[1] = viability loss in pontine glioma line – cell-based, SU-DIPG-XVII, MIPE5.0, CellTiter-Glo, qHTS, dose response (AID 1347060); conditions: CellTiter-Glo ATP luminescence;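 on AC50: cells exposed to compound for 48 hours before viability readout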
[2] = viability loss in pontine glioma line – cell-based, JHH-DIPG-1, MIPE4.0, CellTiter-Glo, qHTS, dose response (AID 1347062; cut-off not given, nearly all actives have AC50 up to about 27 µM;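 on AC50: cells exposed to compound for two days before readout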); conditions: JHH-DIPG-1 viability, CellTiter-Glo ATP luminescence
[3] = viability loss in pontine glioma line – cell-based, SU-DIPG-IV, MIPE4.0, CellTiter-Glo, qHTS, dose response (AID 1347063; cut-off not given, nearly all actives have AC50 up to about 30 µM;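 further: compound exposure lasted 48 hours before the viability readout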); conditions: CellTiter-Glo ATP luminescence
[4] = viability loss in pontine glioma line – cell-based, SU-DIPG-XIII, MIPE5.0, CellTiter-Glo, qHTS, dose response (AID 1347064; cut-off not given, nearly all actives have AC50 up to about 23 µM;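 on AC50: cells exposed to compound for 48 hours before the viability read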); conditions: CellTiter-Glo ATP luminescence
[5] = viability loss in pontine glioma line – cell-based, SU-DIPG-XXV, MIPE5.0, CellTiter-Glo, qHTS, dose response (AID 1347065); conditions: CellTiter-Glo ATP luminescence;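 further: cells exposed to compound for 48 hours before ATP readout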
[6] = JHH-DIPG-1 glioma cell viability, MIPE5.0 library, CellTiter-Glo luminescence, qHTS (AID 1347067); conditions: JHH-DIPG-1 glioma viability, CellTiter-Glo ATP luminescence;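 further: cells exposed to compound for 48 hours before readout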
[7] = growth inhibition of DIPG cells – cell-based, MIPE5.0 library, qHTS (AID 1347068; cut-off not given, nearly all actives have IC50 up to about 30 µM;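 on IC50: cells exposed to compound for 48 hours before viability readout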); conditions: SU-DIPG-XXV viability
[8] = growth inhibition of DIPG cells – cell-based, MIPE4.0 library, CellTiter-Glo luminescence, qHTS (AID 1347066; cut-off not given, nearly all actives have AC50 up to about 30 µM;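 further: cells exposed to compound for 48 hours before readout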); conditions: SU-DIPG-VI viability, CellTiter-Glo ATP luminescence
[9] = viability loss with induced miR-34 in A549 – imaging, A549 dox-inducible miR-34, nuclei and caspase counts, primary screen (AID 1347080;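 active means compounds whose cell count with miR-34 switched on is under 0.7 times the count with it off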); conditions: A549 miR-34 inducible, Hoechst nuclei count, 48 h
[10] = MELAS cybrid and Rieske KO viability enhancers – cell-based, MELAS cybrids, Rieske KO mouse fibroblasts, CellTiter-Glo, primary screen (AID 1508586;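 active means mean z-score across replicates of 1.96 or higher in either the MELAS or the Rieske mutant cell line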;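 further: z relative to plate mean and SD of compound and empty wells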); conditions: low glucose
[11] = P. berghei load reduction in hepatocytes – cell-based, HepG2, luciferase luminescence, HepG2 viability, primary screen (AID 624349; in the data active means parasite load remaining mostly below about 12%, no sharp cut-off; inactive means mostly above about 10%;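 further: 100% = mean of DMSO negative control wells on the same plate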); conditions: P. berghei liver stage in HepG2, luciferase luminescence, concentration not given here; parasite load remaining: stronger effect = lower value; viability: measured here: HepG2 viability without parasites
[12] = liver-stage malaria parasite load reduction – cell-based, known kinase inhibitor set, luminescence, hepatoma host viability (AID 624392; call rule not given here;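 further: infected cells incubated roughly two days before readout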); conditions: Plasmodium liver stage in hepatoma cells, luciferase luminescence, concentration not given here; liver cell % of control: measured here: host liver cell viability; parasite % of control: stronger effect = lower value
[13] = compounds altering HSF1 focus formation in cells – imaging, Selleck Cancer Library (AID 1347162; in the data active means plate-normalised HSF1 focus index below about 0.46); conditions: human cells, HSF1 nuclear foci imaging, at 10 µM; SSMD: measured here: HSF1 foci SSMD mean; cell count: measured here: cell number; plate-normalised HSF1 focus index: stronger effect = lower value
[14] = drug combination growth inhibition, ovarian cancer – cell-based, oncology-focused library, rucaparib conditional, profiling panel (AID 1508598;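 active means normalized viability below 100% at a tested concentration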); conditions: patient-derived ovarian cancer cells, CellTiter-Glo viability, 144 h, stronger effect = lower value
[15] = stronger effect = lower value, cell number ratio, induced over uninduced
[16] = measured here: relative caspase fold change +Dox/-Dox
[17] = measured here: total cells with miR-34 induction, stronger effect = lower value
[18] = measured here: total cells without miR-34 induction
[19] = MELAS cybrid survival, CellTiter-Glo 48 h, stronger effect = higher value
[20] = Rieske KO mouse fibroblast survival, CellTiter-Glo 72 h

COc1cc2c(Nc3ccc(Cl)c(Cl)c3F)ncnc2cc1OCC1C[C@@H]2CN(C)C[C@@H]2C1 (stereo not given in full)
active: AC50 [1] 5.25 µM | AC50 [2] 18.7 µM | AC50 [3] 6.62 µM | AC50 [4] 8.33 µM | AC50 [5] 7.42 µM and 8.33 µM | AC50 [6] 4.68 µM and 2.35 µM | IC50 [7] 18.6 µM and 16.6 µM

COc1cccc(Nc2c(C(N)=O)cnc3c(C)cc(S(=O)(=O)c4cccc(C(=O)N(C)C)c4)cc23)c1
inactive: outcome [1] | outcome [2] | outcome [3] | outcome [4] | outcome [8] | outcome [6] | outcome [7] | fold change [9, 15] 0.95 | z-score [10, 19] -0.192
9130: cell count [9, 17]
-1.7: z-score [10, 20]
9610: cell count [9, 18]
0.8: fold change [9, 16]

O=C1NCCc2[nH]c(-c3ccncc3)cc21
61.5%: viability [11]
inactive: parasite load remaining [11] 110%

O=C(O)c1ccc2c(c1)nc(Nc1cccc(Cl)c1)c1ccncc12
84.7% and 84.9% and 89.8%: liver cell % of control [12]
inactive: parasite % of control [12] 247% and 142% and 94.6%

Cc1ccc(CN2CCNCC2)cc1NC(=O)CNc1ccc(F)c(F)c1
inactive: outcome [1] | outcome [2] | outcome [4] | outcome [5] | outcome [6] | outcome [7]

Cc1cnc(Nc2ccc(OCCN3CCCC3)cc2)nc1Nc1cccc(S(=O)(=O)NC(C)(C)C)c1
2480: cell count [9, 17]
1.95: fold change [9, 16]
1.73: SSMD [13]
-3.31: z-score [10, 20]
inactive: outcome [2] | outcome [8] | fold change [9, 15] 1.01 | plate-normalised HSF1 focus index [13] 1.11 | viability ([14]; at 0.000305 µM, OCI-C5x cells, with rucaparib 10 µM, 100% = cells with rucaparib alone) 104% | viability ([14]; at 0.000305 µM, OCI-C5x cells, without rucaparib) 124% | viability ([14]; at 0.000305 µM, OCI-P5x cells, without rucaparib) 110% | viability ([14]; at 0.00122 µM, OCI-C5x cells, with rucaparib 10 µM, 100% = cells with rucaparib alone) 113% | viability ([14]; at 0.00122 µM, OCI-C5x cells, without rucaparib) 121% | viability ([14]; at 0.00122 µM, OCI-P5x cells, without rucaparib) 109% | viability ([14]; at 0.00488 µM, OCI-C5x cells, with rucaparib 10 µM, 100% = cells with rucaparib alone) 112% | viability ([14]; at 0.00488 µM, OCI-C5x cells, without rucaparib) 125% | viability ([14]; at 0.00488 µM, OCI-P5x cells, with rucaparib 20 µM, 100% = cells with rucaparib alone) 102% | viability ([14]; at 0.00488 µM, OCI-P5x cells, without rucaparib) 109% | viability ([14]; at 0.0195 µM, OCI-C5x cells, with rucaparib 10 µM, 100% = cells with rucaparib alone) 107% | viability ([14]; at 0.0195 µM, OCI-C5x cells, without rucaparib) 121%
active: AC50 [1] 1.05 µM | AC50 [4] 5.9 µM | AC50 [5] 3.72 µM | AC50 [6] 5.25 µM | IC50 [7] 7.42 µM | z-score [10, 19] 1.98 | viability ([14]; at 0.000305 µM, OCI-P5x cells, with rucaparib 20 µM, 100% = cells with rucaparib alone) 98.4% | viability ([14]; at 0.00122 µM, OCI-P5x cells, with rucaparib 20 µM, 100% = cells with rucaparib alone) 99.3%
6980: cell count [13]
2450: cell count [9, 18]
